The supplement of paper PMC11732987, “Enantioselective OTUD7B fragment discovery through chemoproteomics screening and high-throughput optimisation” (Communications Chemistry, 2025)

Key:
Test in all cases: log2 ratio of Biotin-Ahx-Ub-VS probe labelling (fragment/DMSO); higher = less target engagement (more negative = stronger competition), active = hit call of the paper (q ≤ 0.05, log2 ratio ≤ -1)
Conditions in all cases: compound concentration: 200 uM; treatment time: 3 h
USP34 = USP34 (UniProt Q70CQ2)
In short: (§1)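 HEK293T lysate, 495 µg per sample in Tris/CHAPS/IGEPAL buffer with protease inhibitors, was treated in triplicate with fragment at 200 µM or vehicle for 3 h and then with Biotin-Ahx-Ub-VS at 0.5 µM final for 1 h. Labelled DUBs were NeutrAvidin-enriched, digested with LysC and trypsin, and run by diaPASEF LC-MS/MS. Spectronaut label-free quantities were global-median-normalised, and values are average log2 fragment/vehicle ratios by unpaired t-test on proteins with ≥2 unique peptides.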

USP36 = molecular target: T1, USP36 (UniProt Q9P275)
T1 sequence (whole entry): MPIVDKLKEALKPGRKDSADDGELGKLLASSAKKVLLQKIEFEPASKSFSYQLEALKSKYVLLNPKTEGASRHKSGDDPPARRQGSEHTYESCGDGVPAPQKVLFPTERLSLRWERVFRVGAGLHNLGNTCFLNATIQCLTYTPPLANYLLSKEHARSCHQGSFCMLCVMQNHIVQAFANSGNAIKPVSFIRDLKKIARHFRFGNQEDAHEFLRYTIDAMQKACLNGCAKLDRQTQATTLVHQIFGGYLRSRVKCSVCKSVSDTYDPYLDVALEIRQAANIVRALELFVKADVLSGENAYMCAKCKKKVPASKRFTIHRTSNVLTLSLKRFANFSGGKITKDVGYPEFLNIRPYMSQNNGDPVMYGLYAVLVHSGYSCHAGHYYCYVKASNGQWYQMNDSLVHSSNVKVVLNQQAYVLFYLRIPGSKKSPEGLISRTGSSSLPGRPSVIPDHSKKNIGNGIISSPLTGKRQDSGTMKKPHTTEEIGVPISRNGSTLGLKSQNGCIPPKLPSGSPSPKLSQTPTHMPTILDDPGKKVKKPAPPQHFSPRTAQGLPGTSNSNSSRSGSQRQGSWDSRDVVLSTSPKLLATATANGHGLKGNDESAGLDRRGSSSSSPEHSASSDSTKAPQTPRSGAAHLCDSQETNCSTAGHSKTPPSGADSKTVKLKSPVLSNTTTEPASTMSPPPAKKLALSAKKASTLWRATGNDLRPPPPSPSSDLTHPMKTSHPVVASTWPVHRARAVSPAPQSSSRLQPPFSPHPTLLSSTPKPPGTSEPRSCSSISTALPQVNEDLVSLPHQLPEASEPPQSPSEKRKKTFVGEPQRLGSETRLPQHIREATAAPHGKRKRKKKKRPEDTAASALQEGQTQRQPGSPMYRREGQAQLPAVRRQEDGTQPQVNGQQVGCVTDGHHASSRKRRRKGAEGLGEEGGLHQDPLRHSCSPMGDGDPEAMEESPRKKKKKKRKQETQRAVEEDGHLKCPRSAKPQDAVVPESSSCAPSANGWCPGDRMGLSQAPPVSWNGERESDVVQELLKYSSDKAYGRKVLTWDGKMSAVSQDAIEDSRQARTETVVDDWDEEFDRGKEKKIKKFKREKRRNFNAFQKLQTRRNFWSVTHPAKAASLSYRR
In short: as §1

USP38 = molecular target: T2, USP38 (UniProt Q8NB14)
T2 sequence (whole entry): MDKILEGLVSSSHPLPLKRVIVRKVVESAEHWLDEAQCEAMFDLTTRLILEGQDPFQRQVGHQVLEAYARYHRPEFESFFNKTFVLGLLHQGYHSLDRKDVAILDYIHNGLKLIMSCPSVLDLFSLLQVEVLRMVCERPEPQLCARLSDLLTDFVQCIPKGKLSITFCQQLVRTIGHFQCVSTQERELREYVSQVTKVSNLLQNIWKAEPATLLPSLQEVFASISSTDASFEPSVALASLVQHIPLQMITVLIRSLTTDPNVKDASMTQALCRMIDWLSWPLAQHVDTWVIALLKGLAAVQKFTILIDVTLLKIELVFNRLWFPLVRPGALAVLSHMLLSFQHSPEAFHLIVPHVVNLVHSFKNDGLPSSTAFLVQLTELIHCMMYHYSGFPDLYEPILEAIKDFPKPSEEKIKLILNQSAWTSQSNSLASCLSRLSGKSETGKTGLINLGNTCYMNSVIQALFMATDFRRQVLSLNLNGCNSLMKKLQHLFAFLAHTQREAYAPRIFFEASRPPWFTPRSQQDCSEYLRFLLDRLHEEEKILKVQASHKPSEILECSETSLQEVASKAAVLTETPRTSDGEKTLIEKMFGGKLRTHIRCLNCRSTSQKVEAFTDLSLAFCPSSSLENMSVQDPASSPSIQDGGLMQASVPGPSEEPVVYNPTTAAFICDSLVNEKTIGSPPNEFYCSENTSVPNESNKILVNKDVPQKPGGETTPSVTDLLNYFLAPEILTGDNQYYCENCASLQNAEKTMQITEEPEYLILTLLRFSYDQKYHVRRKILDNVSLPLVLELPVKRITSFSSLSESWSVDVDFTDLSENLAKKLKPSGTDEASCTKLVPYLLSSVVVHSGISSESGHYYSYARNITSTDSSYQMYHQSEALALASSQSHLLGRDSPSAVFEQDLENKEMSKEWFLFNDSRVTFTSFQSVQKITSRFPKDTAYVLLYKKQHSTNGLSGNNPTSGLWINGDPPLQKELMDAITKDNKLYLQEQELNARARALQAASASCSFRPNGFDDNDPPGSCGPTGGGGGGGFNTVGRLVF
In short: as §1

USP39 = molecular target: T3, USP39 (UniProt Q53GS9)
T3 sequence (whole entry): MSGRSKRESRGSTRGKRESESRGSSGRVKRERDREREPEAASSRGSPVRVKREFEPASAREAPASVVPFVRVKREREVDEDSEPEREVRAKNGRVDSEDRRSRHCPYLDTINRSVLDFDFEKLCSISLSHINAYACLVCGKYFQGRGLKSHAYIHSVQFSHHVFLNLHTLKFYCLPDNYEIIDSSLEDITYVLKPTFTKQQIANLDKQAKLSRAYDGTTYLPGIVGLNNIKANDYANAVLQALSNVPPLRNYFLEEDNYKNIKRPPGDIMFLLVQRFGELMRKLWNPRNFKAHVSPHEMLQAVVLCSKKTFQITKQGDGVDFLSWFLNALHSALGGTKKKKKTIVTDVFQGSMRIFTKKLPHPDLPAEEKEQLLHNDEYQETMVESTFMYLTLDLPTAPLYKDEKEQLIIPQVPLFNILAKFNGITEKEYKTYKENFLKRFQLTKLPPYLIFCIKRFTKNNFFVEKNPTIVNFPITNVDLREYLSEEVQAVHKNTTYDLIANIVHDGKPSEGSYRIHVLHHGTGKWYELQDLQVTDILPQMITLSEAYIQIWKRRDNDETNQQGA
In short: as §1

USP4 = molecular target: T4, USP4 (UniProt Q13107)
T4 sequence (whole entry): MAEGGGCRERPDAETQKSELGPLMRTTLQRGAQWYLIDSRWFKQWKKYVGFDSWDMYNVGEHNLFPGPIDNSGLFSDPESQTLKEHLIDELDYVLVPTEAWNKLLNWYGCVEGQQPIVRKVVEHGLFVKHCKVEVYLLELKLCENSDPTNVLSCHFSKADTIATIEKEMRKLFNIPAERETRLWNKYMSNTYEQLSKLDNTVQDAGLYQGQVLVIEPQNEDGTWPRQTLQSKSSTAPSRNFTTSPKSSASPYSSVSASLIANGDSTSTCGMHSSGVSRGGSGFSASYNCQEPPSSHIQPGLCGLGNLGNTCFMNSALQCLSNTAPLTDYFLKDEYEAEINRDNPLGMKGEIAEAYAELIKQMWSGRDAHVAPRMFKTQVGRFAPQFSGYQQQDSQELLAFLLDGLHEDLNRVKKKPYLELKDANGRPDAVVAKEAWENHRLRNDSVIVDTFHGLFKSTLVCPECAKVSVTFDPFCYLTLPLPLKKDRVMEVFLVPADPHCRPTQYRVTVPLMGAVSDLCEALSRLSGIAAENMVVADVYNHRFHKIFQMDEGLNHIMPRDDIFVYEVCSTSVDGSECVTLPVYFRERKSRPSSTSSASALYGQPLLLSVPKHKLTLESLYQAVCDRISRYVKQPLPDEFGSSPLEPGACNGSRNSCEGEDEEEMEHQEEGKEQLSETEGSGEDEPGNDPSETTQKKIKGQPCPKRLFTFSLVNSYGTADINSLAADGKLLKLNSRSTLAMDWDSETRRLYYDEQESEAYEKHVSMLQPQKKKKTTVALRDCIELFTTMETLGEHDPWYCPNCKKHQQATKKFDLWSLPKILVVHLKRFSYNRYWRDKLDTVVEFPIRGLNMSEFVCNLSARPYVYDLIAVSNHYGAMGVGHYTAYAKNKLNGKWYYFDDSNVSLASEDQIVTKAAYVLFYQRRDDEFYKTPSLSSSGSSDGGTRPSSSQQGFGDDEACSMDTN
In short: as §1

Measured: log2 ratio of Biotin-Ahx-Ub-VS probe labelling

Sequence of USP34 (Q70CQ2 whole entry, the tested form may be a part): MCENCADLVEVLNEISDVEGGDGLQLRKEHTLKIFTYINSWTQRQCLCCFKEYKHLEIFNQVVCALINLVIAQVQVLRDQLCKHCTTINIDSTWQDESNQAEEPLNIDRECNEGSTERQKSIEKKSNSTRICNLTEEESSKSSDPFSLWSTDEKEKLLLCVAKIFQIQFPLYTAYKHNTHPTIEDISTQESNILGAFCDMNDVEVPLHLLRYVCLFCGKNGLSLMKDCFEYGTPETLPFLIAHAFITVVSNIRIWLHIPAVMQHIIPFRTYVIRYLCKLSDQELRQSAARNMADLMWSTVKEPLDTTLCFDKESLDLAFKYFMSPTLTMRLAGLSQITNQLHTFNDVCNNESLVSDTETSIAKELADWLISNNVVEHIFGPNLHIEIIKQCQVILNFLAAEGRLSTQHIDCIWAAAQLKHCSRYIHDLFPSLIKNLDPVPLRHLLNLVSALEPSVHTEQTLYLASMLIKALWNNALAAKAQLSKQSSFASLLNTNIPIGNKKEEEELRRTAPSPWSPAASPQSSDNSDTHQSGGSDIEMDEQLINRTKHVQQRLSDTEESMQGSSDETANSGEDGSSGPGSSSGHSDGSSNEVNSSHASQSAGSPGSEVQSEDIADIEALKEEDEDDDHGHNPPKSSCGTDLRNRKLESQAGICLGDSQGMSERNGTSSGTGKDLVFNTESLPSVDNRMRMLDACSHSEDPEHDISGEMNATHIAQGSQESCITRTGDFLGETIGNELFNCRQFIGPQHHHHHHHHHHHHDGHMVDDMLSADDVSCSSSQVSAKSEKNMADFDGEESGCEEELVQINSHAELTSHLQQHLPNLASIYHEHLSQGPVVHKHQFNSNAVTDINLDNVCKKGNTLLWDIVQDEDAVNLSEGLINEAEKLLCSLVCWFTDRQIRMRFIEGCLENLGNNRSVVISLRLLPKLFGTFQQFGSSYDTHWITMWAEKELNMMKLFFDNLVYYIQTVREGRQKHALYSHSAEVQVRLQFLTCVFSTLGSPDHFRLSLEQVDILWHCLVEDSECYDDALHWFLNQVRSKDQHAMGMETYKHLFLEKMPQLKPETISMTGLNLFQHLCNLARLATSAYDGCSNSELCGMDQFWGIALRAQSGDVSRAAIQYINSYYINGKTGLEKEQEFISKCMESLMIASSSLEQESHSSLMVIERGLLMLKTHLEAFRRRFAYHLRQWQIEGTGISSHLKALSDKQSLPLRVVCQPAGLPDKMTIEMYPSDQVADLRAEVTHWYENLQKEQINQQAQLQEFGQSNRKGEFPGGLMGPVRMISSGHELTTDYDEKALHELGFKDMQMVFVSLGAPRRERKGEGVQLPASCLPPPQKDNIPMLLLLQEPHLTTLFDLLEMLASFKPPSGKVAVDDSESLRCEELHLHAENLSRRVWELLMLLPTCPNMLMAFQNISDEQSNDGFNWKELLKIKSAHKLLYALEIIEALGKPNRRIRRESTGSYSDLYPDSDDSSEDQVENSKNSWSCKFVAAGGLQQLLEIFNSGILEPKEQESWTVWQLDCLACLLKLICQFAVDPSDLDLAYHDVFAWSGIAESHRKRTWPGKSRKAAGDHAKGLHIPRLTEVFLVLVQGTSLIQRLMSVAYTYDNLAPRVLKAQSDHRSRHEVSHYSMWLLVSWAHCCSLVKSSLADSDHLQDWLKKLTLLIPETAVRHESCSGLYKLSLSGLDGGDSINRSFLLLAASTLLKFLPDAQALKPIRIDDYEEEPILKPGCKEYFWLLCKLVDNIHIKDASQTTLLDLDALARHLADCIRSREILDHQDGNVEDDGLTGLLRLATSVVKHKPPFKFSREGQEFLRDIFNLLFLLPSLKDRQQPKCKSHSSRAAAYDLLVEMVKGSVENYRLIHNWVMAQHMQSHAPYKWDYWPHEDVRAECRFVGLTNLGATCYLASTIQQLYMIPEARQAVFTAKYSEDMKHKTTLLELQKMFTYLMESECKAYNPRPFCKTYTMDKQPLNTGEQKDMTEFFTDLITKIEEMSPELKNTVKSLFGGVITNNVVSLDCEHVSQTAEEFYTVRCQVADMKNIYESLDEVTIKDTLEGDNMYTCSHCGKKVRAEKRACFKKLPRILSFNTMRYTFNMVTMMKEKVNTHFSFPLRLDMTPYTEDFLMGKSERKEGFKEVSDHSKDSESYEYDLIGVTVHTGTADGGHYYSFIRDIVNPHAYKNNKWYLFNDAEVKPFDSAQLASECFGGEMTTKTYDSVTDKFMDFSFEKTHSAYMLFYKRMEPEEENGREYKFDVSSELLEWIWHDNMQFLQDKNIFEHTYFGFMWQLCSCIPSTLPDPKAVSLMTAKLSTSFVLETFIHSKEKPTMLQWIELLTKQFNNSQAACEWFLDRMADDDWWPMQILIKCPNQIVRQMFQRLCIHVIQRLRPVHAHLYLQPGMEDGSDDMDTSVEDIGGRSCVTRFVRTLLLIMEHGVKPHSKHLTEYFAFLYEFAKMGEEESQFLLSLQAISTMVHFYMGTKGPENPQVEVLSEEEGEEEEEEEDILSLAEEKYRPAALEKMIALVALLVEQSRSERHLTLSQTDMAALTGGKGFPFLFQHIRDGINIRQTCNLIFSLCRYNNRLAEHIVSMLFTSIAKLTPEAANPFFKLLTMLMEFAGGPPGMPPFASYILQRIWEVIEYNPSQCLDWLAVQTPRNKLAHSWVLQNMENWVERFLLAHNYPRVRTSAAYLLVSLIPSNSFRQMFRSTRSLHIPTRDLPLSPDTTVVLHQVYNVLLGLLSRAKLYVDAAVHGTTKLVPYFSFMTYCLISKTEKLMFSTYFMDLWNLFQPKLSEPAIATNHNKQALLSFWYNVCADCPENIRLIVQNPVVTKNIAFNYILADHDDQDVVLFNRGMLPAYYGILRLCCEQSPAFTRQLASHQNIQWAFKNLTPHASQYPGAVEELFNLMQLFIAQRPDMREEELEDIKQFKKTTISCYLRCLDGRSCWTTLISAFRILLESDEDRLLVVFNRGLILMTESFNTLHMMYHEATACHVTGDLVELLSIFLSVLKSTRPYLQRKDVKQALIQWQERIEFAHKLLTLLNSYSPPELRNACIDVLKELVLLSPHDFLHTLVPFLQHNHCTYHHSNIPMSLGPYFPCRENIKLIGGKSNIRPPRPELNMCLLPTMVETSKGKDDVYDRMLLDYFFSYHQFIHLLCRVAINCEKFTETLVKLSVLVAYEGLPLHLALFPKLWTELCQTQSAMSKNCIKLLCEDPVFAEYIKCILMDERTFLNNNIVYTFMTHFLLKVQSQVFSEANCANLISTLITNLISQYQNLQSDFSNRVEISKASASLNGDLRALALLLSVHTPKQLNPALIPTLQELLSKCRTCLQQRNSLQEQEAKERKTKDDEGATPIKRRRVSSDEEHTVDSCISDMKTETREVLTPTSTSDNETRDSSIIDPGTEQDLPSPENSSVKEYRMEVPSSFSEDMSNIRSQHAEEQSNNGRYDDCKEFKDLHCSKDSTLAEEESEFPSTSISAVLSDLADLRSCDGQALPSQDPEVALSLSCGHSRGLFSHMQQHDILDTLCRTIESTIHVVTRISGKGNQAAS

O=C(CCl)Nc1ccc2c(c1)OC(F)(F)O2
inactive: USP34 -0.119 | USP36 0.029 | USP38 0.122 | USP39 0.433 | USP4 0.0436
